Source: PubChem BioAssay (EPA / NIEHS)
The source made the active and inactive calls. The calls were made as follows: active = hit-call score of the fitted dose curve at least 0.9, where 1 is the maximum; inactive = score below 0.9.

The compounds below were run on CYP2E1 (gene 1571) (assay: LTEA_HepaRG_CYP2E1: Life Technologies and Expression Analysis (LTEA) Assay for CYP2E1 using HepaRG (AID 2283485)). Conditions: mRNA level, 48 h; actives raise or lower the signal.
Method in brief: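 HepaRG cells in serum-free induction medium exposed 48 h to test chemicals, 8 half-log concentrations up to 100 uM in 0.5% DMSO, duplicate. CYP2E1 mRNA by qRT-PCR, normalized to ACTB, GAPDH, POLR2A; bidirectional fit versus DMSO.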
`CCCCOC(=O)c1ccc(O)cc1` was tested, and the outcome was “inactive”. With `O=c1ccc2ccccc2o1` the AC50 was 50 µM (active). In the case of `CC(C)(c1cc(Br)c(O)c(Br)c1)c1cc(Br)c(O)c(Br)c1`, the AC50 is reported as 85.6 µM (active). With `CCOC(=O)O[C@H](C)OC(=O)c1ccc2c(c1)cc(C(=O)NC1CCN(C(C)C)CC1)n2Cc1cc(-c2ccc(Cl)s2)on1` the outcome was “inactive”. For `CC1(C)NC(=O)N(c2ccc([N+](=O)[O-])c(C(F)(F)F)c2)C1=O`, the AC50 was 63.2 µM (active). In the case of `Cc1occc1C(=O)Nc1ccc(C(=O)N2CCC(F)(F)/C(=C\C(=O)N3CCC(N4CCCCC4)CC3)c3ccccc32)cc1`, the AC50 is reported as 31.2 µM (active). With `COc1ccc2cc(S(=O)(=O)N[C@H](CC(=O)N[C@H](Cc3ccc(CN4[C@H](C)CCC[C@@H]4C)cc3)C(=O)N(C)C(C)C)c3ccc4c(c3)OCO4)ccc2c1` the AC50 was 29.7 µM (active). With `CCCCCCCC[Si](OCC)(OCC)OCC` the outcome was “inactive”. `O=C(O)c1ccccc1C(=O)OCc1ccccc1` was tested, and the outcome was “inactive”. For `Cc1oc2c(NC(=O)c3c(Cl)cccc3Cl)cccc2c1C(C)(C)O`, the AC50 was 39.7 µM (active). With `Cc1ccc(C(C)C)cc1` the outcome was “inactive”. `O=CCCCC=O` was tested, and the outcome was “inactive”. With `CC(=O)N1CCN(c2ccc(OC[C@H]3CO[C@](Cn4ccnc4)(c4ccc(Cl)cc4Cl)O3)cc2)CC1` the AC50 was 12.9 µM (active). For `CC(C)(C)c1csc(-c2cc3cc(OCc4ccccc4CC(=O)O)ccc3o2)n1`, the AC50 was 16.8 µM (active). In the case of `CCN(Cc1cccc(S(=O)(=O)O)c1)c1ccc(C(=C2C=CC(=[N+](CC)Cc3cccc(S(=O)(=O)O)c3)C=C2)c2ccccc2S(=O)(=O)[O-])cc1`, the outcome is reported as “inactive”. With `O=C(O)Cn1c(=O)n(Cc2ccc(Br)cc2F)c(=O)c2ccc(Cl)cc21` the AC50 was 25.8 µM (active). With `CN(C)c1ccc(C(=C2C=CC(=[N+](C)C)C=C2)c2ccc(N(C)C)cc2)cc1` the AC50 was 2.31 µM (active). For `CC/C(=C(/CC)c1ccc(O)cc1)c1ccc(O)cc1`, the AC50 was 82.1 µM (active). With `CCCOC(=O)c1cc(O)c(O)c(O)c1` the AC50 was 21.6 µM (active). In the case of `O=C(Nc1ccc(Cl)cc1)Nc1ccc(Cl)c(Cl)c1`, the AC50 is reported as 15.8 µM (active). With `c1ccc2ccccc2c1` the outcome was “inactive”. In the case of `CO[C@H]1/C=C/O[C@@]2(C)Oc3c(C)c(O)c4c(O)c(c(/C=N/N5CCN(C)CC5)c(O)c4c3C2=O)NC(=O)/C(C)=C\C=C\[C@H](C)[C@H](O)[C@@H](C)[C@@H](O)[C@@H](C)[C@H](OC(C)=O)[C@@H]1C`, the AC50 is reported as 1.06 µM (active). `CC(C)(C)c1cc(/C=C2\SC(N)=NC2=O)cc(C(C)(C)C)c1O` was tested, and the AC50 was 83.2 µM (active). For `C[C@]12CC[C@@H]3c4ccc(O)cc4CC[C@H]3[C@@H]1CC[C@H]2O`, the AC50 was 88.4 µM (active). `Clc1ccccc1C(c1ccccc1)(c1ccccc1)n1ccnc1` was tested, and the AC50 was 11.3 µM (active). In the case of `CCCCCCCCCCCO`, the outcome is reported as “inactive”. `CN1C(=O)N(c2ccccc2Br)Cc2cnc(Nc3ccc4c(c3)OCC(CO)O4)nc21` (stereo unspecified) was tested, and the AC50 was 35 µM (active). With `Cc1c2ccccc2c(C)c2c1ccc1ccccc12` the AC50 was 18.8 µM (active). For `CC(C)(O)c1ccc(CNC(=O)c2cccnc2Oc2ccc3nonc3c2)cc1`, the AC50 was 34.2 µM (active). `COc1cc(C(=O)NC2CCN(C)CC2)ccc1Nc1ncc2c(n1)N(C1CCCC1)CC(F)(F)C(=O)N2C` was tested, and the AC50 was 22.9 µM (active). In the case of `Cc1cn([C@H]2C[C@H](N=[N+]=[N-])[C@@H](CO)O2)c(=O)[nH]c1=O`, the outcome is reported as “inactive”. `CCCCOC(=O)CC(CC(=O)OCCCC)(OC(C)=O)C(=O)OCCCC` was tested, and the outcome was “inactive”. In the case of `CN(C)C(=O)C1(N2CCCCC2)CCN(CC[C@@]2(c3ccc(Cl)c(Cl)c3)CN(C(=O)c3ccccc3)CCO2)CC1`, the AC50 is reported as 8.56 µM (active). In the case of `CCCCCc1ccc(N)cc1`, the outcome is reported as “inactive”. For `CCO[Si](CCCNC(N)=O)(OCC)OCC`, the outcome was “inactive”. In the case of `O=C1c2ccccc2C(=O)N1CCc1noc(-c2ccc(CN3CCCCCC3)s2)n1`, the outcome is reported as “inactive”.
